Common to all, as to assay: DAPPL (digital affinity profiling via proximity ligation, sequencing); 10 mM Tris-HCl pH 7.5, 50 mM NaCl, 1 mM DTT, 4% glycerol, room temperature, 30 min; GST-TFs on glutathione beads, 16-mer random dsDNA library, 0.1% formaldehyde crosslink after washing; high values mean tight binding
The target of one test is T1, FEV (Homo sapiens, UniProt Q99581 1-238).
T1 sequence: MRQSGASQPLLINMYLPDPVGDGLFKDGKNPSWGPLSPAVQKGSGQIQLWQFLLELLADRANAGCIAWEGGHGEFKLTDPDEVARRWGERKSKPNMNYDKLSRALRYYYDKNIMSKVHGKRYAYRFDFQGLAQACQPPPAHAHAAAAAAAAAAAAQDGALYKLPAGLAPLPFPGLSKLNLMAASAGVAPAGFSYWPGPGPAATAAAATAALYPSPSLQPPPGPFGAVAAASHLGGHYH
To be noted: protein: recombinant; tags: N-terminal GST; dsDNA, one strand shown. The method, boiled down: (§1)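 Human transcription factors were made in yeast as GST fusions, captured on glutathione beads and barcoded with DNA. With a tag-only sample included, the pool was incubated with 200 nmole of a random double-stranded 16-mer DNA library in Tris/NaCl/DTT/glycerol buffer at room temperature for 30 min, then crosslinked with 0.1% formaldehyde after washing, ligated by proximity, amplified and sequenced. For binding signal, each hexamer's read frequency for a factor is divided by its frequency for the tag-only sample.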

For another test, the target named is ETV5 (Homo sapiens, UniProt P41161 1-510). To be noted: protein: recombinant; tags: N-terminal GST; dsDNA, one strand shown. The method, boiled down:
as §1

The target in a further test is HSF1 (Homo sapiens, UniProt Q00613 1-529). To be noted: protein: recombinant; tags: N-terminal GST; chain copies: 3; dsDNA, one strand shown. In short, it runs like this: as §1
For another test, the target named is T2, SPIC (Homo sapiens, UniProt Q8N5J4 1-248).
T2 sequence: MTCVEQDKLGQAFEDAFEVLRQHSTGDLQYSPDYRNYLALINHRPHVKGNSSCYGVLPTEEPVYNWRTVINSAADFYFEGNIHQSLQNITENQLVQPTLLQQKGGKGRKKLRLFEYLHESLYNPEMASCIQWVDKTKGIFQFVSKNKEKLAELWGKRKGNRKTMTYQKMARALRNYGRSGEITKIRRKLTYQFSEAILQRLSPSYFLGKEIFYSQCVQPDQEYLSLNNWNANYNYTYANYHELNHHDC
To be noted: protein: recombinant; tags: N-terminal GST; dsDNA, one strand shown. In short, it runs like this: as §1

A further test has as its target ELF4 (Homo sapiens, UniProt Q99607 1-663). The settings on record: protein: recombinant; tags: N-terminal GST; dsDNA, one strand shown. The method, boiled down:
as §1

A further test has as its target T3, ELK4 (Homo sapiens, UniProt P28324-2 1-405).
T3 sequence: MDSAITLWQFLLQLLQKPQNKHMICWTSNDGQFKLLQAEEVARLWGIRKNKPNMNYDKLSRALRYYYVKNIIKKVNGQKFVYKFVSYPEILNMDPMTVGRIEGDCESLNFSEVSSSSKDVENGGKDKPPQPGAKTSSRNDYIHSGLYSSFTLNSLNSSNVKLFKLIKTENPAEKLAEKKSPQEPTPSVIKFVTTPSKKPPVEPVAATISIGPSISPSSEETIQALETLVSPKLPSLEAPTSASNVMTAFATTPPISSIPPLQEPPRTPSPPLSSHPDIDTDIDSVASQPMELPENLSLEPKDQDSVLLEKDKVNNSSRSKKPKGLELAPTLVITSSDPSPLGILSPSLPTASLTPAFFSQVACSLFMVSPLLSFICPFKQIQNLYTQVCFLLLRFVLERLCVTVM
To be noted: protein: recombinant; tags: N-terminal GST; dsDNA, one strand shown. The method, boiled down:
as §1

Another test has as its target T4, ETV2 (Homo sapiens, UniProt O00321 1-342).
T4 sequence: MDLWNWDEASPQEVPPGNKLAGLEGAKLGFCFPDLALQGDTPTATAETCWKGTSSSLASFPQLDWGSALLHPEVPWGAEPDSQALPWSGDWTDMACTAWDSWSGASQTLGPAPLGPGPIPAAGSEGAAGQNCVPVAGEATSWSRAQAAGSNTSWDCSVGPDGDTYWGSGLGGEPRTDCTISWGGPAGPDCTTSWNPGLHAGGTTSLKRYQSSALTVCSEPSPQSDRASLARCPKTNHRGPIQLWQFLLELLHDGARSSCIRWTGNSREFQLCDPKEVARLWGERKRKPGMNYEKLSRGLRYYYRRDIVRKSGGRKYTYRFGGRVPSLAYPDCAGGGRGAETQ
The settings on record: protein: recombinant; tags: N-terminal GST; dsDNA, one strand shown. In short, it runs like this: as §1

In another test the target is T5, ELF3 (Homo sapiens, UniProt P78545 1-371).
T5 sequence: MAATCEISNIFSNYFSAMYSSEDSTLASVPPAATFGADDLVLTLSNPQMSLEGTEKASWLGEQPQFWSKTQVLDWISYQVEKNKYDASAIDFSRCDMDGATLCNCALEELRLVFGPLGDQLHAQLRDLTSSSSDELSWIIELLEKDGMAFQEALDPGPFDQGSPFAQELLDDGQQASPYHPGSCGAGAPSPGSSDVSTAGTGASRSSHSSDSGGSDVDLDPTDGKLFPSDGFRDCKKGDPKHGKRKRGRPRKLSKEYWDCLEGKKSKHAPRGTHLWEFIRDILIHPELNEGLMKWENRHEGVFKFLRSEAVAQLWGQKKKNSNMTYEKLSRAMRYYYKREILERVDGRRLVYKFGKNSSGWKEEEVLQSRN
To be noted: protein: recombinant; tags: N-terminal GST; dsDNA, one strand shown. In short, it runs like this:
as §1

In a further test the target is CRX (Homo sapiens, UniProt O43186 1-299). To be noted: protein: recombinant; tags: N-terminal GST; dsDNA, one strand shown. In short, it runs like this:
as §1

In the next test the target is ETV1 (Homo sapiens, UniProt P50549 1-477). To be noted: protein: recombinant; tags: N-terminal GST; dsDNA, one strand shown. The method, boiled down:
as §1

The next test concerns the target T6, ERF (Homo sapiens, UniProt P50548 1-548).
T6 sequence: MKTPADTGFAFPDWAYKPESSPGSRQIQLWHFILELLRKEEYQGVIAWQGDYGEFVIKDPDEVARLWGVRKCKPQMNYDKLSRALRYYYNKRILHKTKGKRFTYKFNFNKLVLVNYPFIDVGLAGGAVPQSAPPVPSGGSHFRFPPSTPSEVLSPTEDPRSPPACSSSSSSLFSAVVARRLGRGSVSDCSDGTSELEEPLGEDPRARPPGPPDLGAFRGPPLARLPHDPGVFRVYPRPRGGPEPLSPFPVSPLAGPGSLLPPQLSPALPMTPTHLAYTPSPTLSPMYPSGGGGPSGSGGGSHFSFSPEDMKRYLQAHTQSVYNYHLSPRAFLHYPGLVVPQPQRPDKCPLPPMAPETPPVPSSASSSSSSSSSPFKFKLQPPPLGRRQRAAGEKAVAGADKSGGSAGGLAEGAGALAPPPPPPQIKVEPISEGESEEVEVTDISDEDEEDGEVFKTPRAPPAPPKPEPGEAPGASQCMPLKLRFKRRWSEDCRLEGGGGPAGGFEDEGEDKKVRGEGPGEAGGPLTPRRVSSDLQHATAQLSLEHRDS
The settings on record: protein: recombinant; tags: N-terminal GST; dsDNA, one strand shown. The method, boiled down:
as §1

The target in a further test is T7, ETV3L (Homo sapiens, UniProt Q6ZN32 1-361).
T7 sequence: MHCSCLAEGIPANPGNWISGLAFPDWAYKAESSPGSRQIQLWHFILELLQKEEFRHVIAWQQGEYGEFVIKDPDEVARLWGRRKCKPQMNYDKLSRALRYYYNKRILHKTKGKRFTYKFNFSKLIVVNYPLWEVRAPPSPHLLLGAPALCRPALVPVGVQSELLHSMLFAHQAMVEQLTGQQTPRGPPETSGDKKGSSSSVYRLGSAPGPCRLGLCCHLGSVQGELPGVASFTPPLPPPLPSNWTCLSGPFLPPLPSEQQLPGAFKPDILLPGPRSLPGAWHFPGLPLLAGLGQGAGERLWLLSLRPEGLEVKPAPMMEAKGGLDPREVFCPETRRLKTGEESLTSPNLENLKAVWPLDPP
To be noted: protein: recombinant; tags: N-terminal GST; dsDNA, one strand shown. The method, boiled down: as §1

The target in the next test is T8, ETS2 (Homo sapiens, UniProt P15036 1-469).
T8 sequence: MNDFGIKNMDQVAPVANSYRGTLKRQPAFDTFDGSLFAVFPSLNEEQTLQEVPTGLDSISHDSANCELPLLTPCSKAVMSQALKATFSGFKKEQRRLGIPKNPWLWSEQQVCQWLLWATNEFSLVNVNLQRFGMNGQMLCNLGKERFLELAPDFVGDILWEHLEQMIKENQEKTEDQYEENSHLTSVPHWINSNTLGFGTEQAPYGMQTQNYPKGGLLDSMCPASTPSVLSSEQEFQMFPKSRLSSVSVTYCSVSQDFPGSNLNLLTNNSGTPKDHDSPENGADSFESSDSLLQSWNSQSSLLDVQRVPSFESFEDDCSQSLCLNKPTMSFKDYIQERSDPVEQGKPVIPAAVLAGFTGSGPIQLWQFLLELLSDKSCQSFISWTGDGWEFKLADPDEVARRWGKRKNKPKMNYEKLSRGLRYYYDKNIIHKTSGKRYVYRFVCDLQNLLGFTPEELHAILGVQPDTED
To be noted: protein: recombinant; tags: N-terminal GST; dsDNA, one strand shown. In short, it runs like this:
as §1

For the next test, the target named is T9, SPDEF (Homo sapiens, UniProt O95238 1-335).
T9 sequence: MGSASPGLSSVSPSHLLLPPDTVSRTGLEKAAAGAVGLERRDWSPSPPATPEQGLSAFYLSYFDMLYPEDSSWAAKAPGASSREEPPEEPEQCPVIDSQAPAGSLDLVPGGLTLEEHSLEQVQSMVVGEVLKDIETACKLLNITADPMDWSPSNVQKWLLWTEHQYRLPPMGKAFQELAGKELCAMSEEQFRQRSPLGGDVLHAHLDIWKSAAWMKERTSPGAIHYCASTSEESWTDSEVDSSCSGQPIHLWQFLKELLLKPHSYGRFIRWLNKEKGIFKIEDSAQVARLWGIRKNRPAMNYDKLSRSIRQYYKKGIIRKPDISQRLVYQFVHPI
To be noted: protein: recombinant; tags: N-terminal GST; dsDNA, one strand shown. The method, boiled down: as §1

A further test deals with T10, ETV7 (Homo sapiens, UniProt Q9Y603 1-341).
T10 sequence: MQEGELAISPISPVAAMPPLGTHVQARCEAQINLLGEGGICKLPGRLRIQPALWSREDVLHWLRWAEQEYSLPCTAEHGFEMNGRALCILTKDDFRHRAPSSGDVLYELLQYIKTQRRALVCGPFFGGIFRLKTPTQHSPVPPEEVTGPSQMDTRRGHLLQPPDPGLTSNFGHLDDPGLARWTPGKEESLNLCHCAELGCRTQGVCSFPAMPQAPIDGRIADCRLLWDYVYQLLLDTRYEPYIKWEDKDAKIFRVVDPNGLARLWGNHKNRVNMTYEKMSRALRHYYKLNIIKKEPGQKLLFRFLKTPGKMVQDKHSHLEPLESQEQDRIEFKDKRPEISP
The settings on record: protein: recombinant; tags: N-terminal GST; dsDNA, one strand shown. The method, boiled down:
as §1

Another test concerns the target T11, ELF5 (Homo sapiens, UniProt Q9UKW6-2 1-255).
T11 sequence: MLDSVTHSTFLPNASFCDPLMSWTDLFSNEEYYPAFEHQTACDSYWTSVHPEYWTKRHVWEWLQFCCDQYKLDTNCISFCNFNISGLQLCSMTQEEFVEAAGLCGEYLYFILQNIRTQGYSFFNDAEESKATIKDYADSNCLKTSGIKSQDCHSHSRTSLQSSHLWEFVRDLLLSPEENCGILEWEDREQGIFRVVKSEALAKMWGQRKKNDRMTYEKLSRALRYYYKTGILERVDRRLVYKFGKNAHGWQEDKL
To be noted: protein: recombinant; tags: N-terminal GST; dsDNA, one strand shown. In short, it runs like this:
as §1

In the next test the target is T12, ETV3 (Homo sapiens, UniProt P41162-2 1-143).
T12 sequence: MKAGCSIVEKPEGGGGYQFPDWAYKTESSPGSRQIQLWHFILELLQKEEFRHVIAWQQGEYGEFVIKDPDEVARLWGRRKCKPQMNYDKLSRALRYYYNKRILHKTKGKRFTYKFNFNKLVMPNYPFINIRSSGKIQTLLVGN
The settings on record: protein: recombinant; tags: N-terminal GST; dsDNA, one strand shown. In short, it runs like this:
as §1

The target in the next test is ETV6 (Homo sapiens, UniProt P41212 1-452). The settings on record: protein: recombinant; tags: N-terminal GST; dsDNA, one strand shown. The method, boiled down: as §1
ETV6, sequence (P41212 whole entry): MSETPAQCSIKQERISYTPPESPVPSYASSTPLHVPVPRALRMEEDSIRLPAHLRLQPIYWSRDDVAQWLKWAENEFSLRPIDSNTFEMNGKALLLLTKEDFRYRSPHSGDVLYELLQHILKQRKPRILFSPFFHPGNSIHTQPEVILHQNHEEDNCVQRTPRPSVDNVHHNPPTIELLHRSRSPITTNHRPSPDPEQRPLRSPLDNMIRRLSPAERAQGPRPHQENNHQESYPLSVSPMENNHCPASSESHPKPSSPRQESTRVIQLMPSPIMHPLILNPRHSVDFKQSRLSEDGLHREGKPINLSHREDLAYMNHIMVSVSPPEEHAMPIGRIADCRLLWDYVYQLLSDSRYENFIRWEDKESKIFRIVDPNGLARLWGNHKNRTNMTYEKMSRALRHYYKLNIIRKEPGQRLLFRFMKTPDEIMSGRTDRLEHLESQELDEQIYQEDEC

ETV1, sequence (P50549 whole entry): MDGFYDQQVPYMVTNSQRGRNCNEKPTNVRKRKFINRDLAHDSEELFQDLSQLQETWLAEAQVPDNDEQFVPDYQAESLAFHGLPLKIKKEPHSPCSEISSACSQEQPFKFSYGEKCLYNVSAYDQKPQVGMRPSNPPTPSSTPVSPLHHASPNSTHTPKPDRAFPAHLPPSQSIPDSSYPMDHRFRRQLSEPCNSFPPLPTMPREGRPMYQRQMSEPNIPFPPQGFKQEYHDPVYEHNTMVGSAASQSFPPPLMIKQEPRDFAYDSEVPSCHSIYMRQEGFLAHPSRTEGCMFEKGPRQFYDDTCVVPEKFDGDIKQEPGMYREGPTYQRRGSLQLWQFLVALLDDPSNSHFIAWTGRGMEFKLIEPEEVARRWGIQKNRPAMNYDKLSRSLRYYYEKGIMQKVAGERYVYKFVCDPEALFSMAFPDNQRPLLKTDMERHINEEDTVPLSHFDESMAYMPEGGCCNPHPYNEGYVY
ETV5, sequence (P41161 whole entry): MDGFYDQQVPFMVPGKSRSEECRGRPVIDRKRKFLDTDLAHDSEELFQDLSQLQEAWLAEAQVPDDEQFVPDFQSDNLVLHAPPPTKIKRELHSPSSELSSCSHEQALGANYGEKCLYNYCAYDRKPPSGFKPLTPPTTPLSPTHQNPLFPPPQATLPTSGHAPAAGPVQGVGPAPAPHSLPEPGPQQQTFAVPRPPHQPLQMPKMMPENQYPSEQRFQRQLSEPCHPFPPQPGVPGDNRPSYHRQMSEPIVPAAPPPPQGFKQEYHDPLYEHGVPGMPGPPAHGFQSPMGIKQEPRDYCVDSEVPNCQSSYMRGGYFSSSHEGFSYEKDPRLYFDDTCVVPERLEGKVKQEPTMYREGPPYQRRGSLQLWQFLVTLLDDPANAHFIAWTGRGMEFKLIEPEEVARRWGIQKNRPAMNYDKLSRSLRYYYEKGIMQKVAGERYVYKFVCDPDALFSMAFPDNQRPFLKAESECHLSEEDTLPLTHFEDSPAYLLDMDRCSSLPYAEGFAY
ELF4, sequence (Q99607 whole entry): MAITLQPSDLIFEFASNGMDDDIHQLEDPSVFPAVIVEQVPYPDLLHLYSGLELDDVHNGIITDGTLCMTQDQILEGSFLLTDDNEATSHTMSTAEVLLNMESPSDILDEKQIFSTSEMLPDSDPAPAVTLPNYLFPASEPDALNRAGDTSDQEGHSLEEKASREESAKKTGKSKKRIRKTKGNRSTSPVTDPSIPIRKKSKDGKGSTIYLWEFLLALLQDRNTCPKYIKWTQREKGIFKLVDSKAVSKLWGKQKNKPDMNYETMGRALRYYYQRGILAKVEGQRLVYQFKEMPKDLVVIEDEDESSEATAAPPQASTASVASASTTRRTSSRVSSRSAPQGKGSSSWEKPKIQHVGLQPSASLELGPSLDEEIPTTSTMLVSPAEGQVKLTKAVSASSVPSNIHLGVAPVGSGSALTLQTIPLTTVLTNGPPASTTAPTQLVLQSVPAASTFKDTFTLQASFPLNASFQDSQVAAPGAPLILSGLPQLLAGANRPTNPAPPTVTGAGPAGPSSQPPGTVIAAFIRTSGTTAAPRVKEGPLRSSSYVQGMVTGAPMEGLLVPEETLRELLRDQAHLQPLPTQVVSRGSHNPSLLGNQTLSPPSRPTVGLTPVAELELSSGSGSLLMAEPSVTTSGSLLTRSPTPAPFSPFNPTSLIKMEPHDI
CRX, sequence (O43186 whole entry): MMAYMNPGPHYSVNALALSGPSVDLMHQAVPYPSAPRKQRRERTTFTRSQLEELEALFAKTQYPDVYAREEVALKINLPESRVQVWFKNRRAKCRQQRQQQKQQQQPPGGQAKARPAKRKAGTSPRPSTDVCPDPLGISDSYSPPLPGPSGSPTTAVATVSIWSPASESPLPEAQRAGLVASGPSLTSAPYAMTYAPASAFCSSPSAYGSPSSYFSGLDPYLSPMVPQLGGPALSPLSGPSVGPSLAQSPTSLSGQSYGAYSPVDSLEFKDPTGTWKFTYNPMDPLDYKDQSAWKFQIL
HSF1, sequence (Q00613 whole entry): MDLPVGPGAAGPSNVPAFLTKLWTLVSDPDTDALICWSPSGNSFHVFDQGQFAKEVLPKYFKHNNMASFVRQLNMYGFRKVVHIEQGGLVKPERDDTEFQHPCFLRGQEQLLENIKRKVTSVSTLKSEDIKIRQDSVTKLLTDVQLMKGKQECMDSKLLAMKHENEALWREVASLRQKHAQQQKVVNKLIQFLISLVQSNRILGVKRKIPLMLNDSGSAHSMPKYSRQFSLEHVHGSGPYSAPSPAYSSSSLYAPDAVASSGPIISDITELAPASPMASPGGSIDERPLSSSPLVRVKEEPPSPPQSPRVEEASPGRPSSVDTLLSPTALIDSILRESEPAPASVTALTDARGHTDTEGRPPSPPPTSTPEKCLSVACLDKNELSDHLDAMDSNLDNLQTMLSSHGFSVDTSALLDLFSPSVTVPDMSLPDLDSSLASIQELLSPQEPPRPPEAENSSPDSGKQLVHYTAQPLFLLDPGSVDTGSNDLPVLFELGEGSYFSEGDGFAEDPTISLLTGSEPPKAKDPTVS

Consider ATACCT, for which the binding signal with FEV is 1.04 fold enrichment (6-mer frequency, TF over GST control); with ETV5 it was 1.01 fold enrichment (6-mer frequency, TF over GST control); in the test with HSF1 it was 1.01 fold enrichment (6-mer frequency, TF over GST control); with SPIC it was 1.11 fold enrichment (6-mer frequency, TF over GST control); with ELF4, 1.1 fold enrichment (6-mer frequency, TF over GST control); with ELK4 it was 1.1 fold enrichment (6-mer frequency, TF over GST control). In addition, the binding signal with ETV2 was 1.09 fold enrichment (6-mer frequency, TF over GST control); with ELF3, 1.08 fold enrichment (6-mer frequency, TF over GST control); with CRX it was 1.12 fold enrichment (6-mer frequency, TF over GST control); with ETV1 it was 1.15 fold enrichment (6-mer frequency, TF over GST control); with ERF it was 1.12 fold enrichment (6-mer frequency, TF over GST control); with ETV3L, 1.09 fold enrichment (6-mer frequency, TF over GST control). Further, the binding signal with ETS2 is 1.16 fold enrichment (6-mer frequency, TF over GST control); in the test with SPDEF, 1.04 fold enrichment (6-mer frequency, TF over GST control); with ETV7, 1.18 fold enrichment (6-mer frequency, TF over GST control); with ELF5 it was 1.04 fold enrichment (6-mer frequency, TF over GST control); in the test with ETV3 it was 1.11 fold enrichment (6-mer frequency, TF over GST control); with ETV6, 1.07 fold enrichment (6-mer frequency, TF over GST control).
